Screening data: PubChem, National Center for Advancing Translational Sciences (NCATS)
An excerpt weighted towards active compounds, which were near 0.85% of everything screened.
GLS inhibitor – qHTS for Inhibitors of Glutaminase (GLS). Glutaminase kidney isoform, mitochondrial (Homo sapiens), O94925. GLS enzymatic activity, qHTS titration. Potency, µM (top dose mostly 45.5 µM), without a hit: top-dose activity change, negative = inhibition, actives largely listed as inhibitors. 0.21% of 410,000 active. AID 624170, 2012
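hKGA in 45 mM KH2PO4 pH 8.2, 0.02% Tween-20 with pin-transferred compounds; 1 mM L-glutamine (stock) plus glutamate oxidase/HRP/Amplex Red coupling added. Fluorescence read initially and after 30 min at RT.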
PGK inhibitor – qHTS Assay to Find Inhibitors of Phosphoglycerate Kinase. AID 602233, 2012. Potency, µM (titrated, usually from 57.5 µM), without a hit: at the top dose activity change, negative = inhibition, usual class: inhibitors. PGK/GAPDH coupled, Kinase-Glo luminescence, 60 min. 0.043% of 380,000 active; further: nearly all actives have a fitted effect of over 60% in size
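Recombinant glycosomal PGK reaction used 1,3-bisphosphoglycerate generated in-well by GAPDH (100nM final) in 100mM TEA pH 7.6, 5mM MgCl2, 0.01% Tween-20. After 60 minutes at room temperature, ATP was read by Kinase-Glo Plus luminescence end-point.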
APE1 inh – qHTS Assay for Inhibitors of the Human Apurinic/apyrimidinic Endonuclease 1 (APE1). DNA repair nuclease/redox regulator APEX1 (Homo sapiens), P27695. 0.35% of 350,000 active. AID 2517, 2012. Potency, µM (series often up to 65.8 µM), without a hit: at the highest dose activity change, negative = inhibition, usual class: inhibitors. recombinant APE1, TAMRA/BHQ-2 abasic DNA cleavage fluorescence;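 further: plate controls were vehicle for no effect and reference inhibitor for full effect; nearly all actives have a fitted effect of over 55% in size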
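Readout is kinetic fluorescence (ex 525, em 598 nm) from cleavage of 50 nM TAMRA/BHQ-2 THF abasic duplex by 0.75 nM APE1, compound added 15 min beforehand at RT.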
RECQ1 inh – qHTS Assay for Inhibitors of RecQ-Like Dna Helicase 1 (RECQ1). ATP-dependent DNA helicase Q1 (Homo sapiens), P46063. RECQ1 DNA unwinding, red fluorescence kinetic read. Potency, µM (highest dose often 57.3 µM), for the others: at the highest dose activity, negative = inhibition, most hits filed as inhibitors. 0.54% of 240,000 active. AID 2549, 2010;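 further: plate controls were vehicle for no effect and no enzyme for full effect; nearly all actives have a fitted effect of over 30% in size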
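50 nM RECQ1T1 preincubated 15 min with compound in Tris pH 8.0 buffer with MgCl2, DTT, Tween-20 and 2.5 ug/ml poly(dI-dC); started with 200 nM TAMRA/BHQ-2 forked duplex and 2 mM ATP. Unwinding read as fluorescence (525/598 nm), two reads 2 h apart.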
TDP1 inh – qHTS Assay for Inhibitors of Tyrosyl-DNA Phosphodiesterase (TDP1); Tyrosyl-DNA phosphodiesterase 1 (Homo sapiens), Q9NUW8; recombinant TDP1, AlphaScreen DNA substrate cleavage; Potency, µM (highest dose often 130 µM), for inactives: top-dose activity change, negative = inhibition, most hits filed as inhibitors; 0.28% of 350,000 active; AID 485290, 2010; further: nearly all actives have a fitted effect of over 40% in size
Target sequence (Q9NUW8 whole entry, looked up): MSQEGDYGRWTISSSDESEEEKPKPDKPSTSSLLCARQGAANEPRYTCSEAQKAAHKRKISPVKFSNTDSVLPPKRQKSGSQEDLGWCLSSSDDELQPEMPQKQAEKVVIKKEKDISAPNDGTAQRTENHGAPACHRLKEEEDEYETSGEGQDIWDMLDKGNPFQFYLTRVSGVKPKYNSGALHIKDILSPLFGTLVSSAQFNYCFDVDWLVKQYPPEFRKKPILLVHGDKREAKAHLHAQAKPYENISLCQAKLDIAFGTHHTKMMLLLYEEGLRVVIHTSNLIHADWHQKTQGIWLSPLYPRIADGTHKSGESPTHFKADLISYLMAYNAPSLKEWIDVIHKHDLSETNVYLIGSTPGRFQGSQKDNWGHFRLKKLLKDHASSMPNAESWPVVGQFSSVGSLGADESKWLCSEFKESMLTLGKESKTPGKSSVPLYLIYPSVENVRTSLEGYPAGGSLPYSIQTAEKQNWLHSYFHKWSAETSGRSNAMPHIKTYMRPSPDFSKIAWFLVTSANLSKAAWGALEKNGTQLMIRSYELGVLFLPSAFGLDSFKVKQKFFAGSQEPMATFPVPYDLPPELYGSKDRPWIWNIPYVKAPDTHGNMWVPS
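AlphaScreen read-out: signal falls as enzyme removes the 3' tyrosine-FITC from a 5'-biotinylated DNA oligo (15 nM, 5 min, RT). Enzyme was E. coli-made recombinant Tdp1 at 1 nM, exposed to compound for 15 min beforehand; beads 10 ug/ml, 10 min.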
BLM helicase inh – qHTS Assay for Inhibitors of Bloom's syndrome helicase (BLM) | RecQ-like DNA helicase BLM (Homo sapiens), P54132 | recombinant BLM DNA unwinding, fluorescence dequenching | Potency, µM (doses to about 56.1 µM), for the others: at the highest dose activity change, negative = inhibition, actives largely listed as inhibitors | 0.2% of 350,000 active;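 further: plate controls were vehicle for no effect and no enzyme for full effect; nearly all actives have a fitted effect of over 35% in size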
Numbers without * were called inactive; i = inactive; ? = inconclusive; . = no result given; ! = a repeat was not active; [ ] = remark or other dose. The call rests on the fitted dose curve; in most records, active means well fitted curve in the direction sought with a large enough effect; inconclusive means small, poorly fitted or top-dose-only effect, or another doubt; inactive means no such curve, though single readings can be large; an effect the other way counts as inactive or inconclusive. Unless noted, on the % scale 0 is the no-effect control and ±100 the full control effect; potency means the concentration at half of the fitted maximal effect.

SMILES	GLS inhibitor	PGK inhibitor	APE1 inh	RECQ1 inh	TDP1 inh	BLM helicase inh
O=C(Nc1cccc(Br)c1)C1CCCC1	-9.0%	i	.	.	.	.
CC(C)c1ccc[n+](-c2nc([O-])sc2C=O)c1	0.7%	i	19.2%	20.2%	0.0%	-2.2%
O=C(N/N=C/c1ccc(O)cc1O)c1ccncc1	12.6µM*	-3.5%	3.9%	.	.	-2.6%
CS(=O)(=O)c1ccc(C(=O)OCC#CCSc2nnc(-c3cccc4ccccc34)o2)cc1	.	.	.	.	-0.1%	.
FC(F)(F)c1cc(Oc2ccc(Cl)cc2)nc(-c2ccccn2)n1	-13.2%	-9.0%	-4.2%	-5.0%	2.0%	-4.1%
CCOC(=O)c1c(NC(=O)CC2Nc3ccccc3NC2=O)sc(C)c1C (configuration not stated)	12.6µM*	i	-6.2%	-1.6%	5.3%	-0.3%
O=C(NCc1cccnc1)c1ccc(NS(=O)(=O)c2ccccc2)cc1	5.9%	-4.1%	19.9%	.	3.55µM*	-4.9%
Oc1ccc(/C=N/Nc2ccnc3cc(Cl)ccc23)c(O)c1O	12.6µM*	-2.2%	-9.6%	.	12.3%	-26.5%
COc1ccc(C(=O)N(Cc2ccccc2)Cc2cccs2)c(O)c1	.	.	.	.	-5.8%	.
COc1ccc(NC(=O)/C=C/c2ccc(Br)o2)cn1	-0.9%	2.5%	-5.4%	-28.1%	20µM*	-24.0%
O=[N+]([O-])c1cccc2c(S(=O)(=O)N3CCOCC3)cccc12	-4.1%	?	10.6µM*	.	20µM*	-8.1%
c1coc(-c2ccc3nncn3c2)c1	6.31µM*	.	.	.	.	.
O=C(NN=C1CCCC1)c1ccccc1O	?	2.8%	6.9%	.	-5.3%	-2.6%
Cc1cccc(C(=O)NNS(=O)(=O)c2ccccc2)c1O	6.31µM*	6.2%	17.8%	-6.7%	-6.0%	-1.6%
C=C1c2cccc(OC)c2O[C@H](C(=O)OCC)[C@@H]1CC(CC)CCCC (some centres not stated)	3.6%	7.9%	-30.8%	0.2%[81.1 µM]	?	-8.3%[75.6 µM]
COc1ccc(-c2nc3c(C#N)c[nH]n3c2NC2CCCCC2)c(OC)c1	?	10.4%	.	.	5.7%	-5.1%
Cc1ccc[n+](-c2nc([O-])sc2C=O)c1	-3.3%	-11.5%	-11.4%	i	28.2µM*	-8.3%
Cn1cccc1-c1cc(C(=O)N/N=C/c2ccccc2Cl)[nH]n1	4.8%	2.0%	-1.1%	.	-14.5%	-6.4%
CC(C)C1=CC2=CCC3C(C)(C(=O)O)CCCC3(C)C2CC1 (configuration not stated) (tested in a mixture with another compound)	.	.	52.1%	.	1.8%	-4.9%
Cc1ccc(C(=O)[C@H](C)CN2CCCCC2)cc1	3.4%	.	.	.	.	.
CCOc1ccc(NC(=O)c2ccc(NC(=O)c3ccc(NC(N)=O)cc3)cc2)cc1	7.2%	-17.0%	13.4µM*	.	56.2µM*	.
Cc1ccc(CNc2ccc(O)cc2)cc1	.	?	-9.1%	-11.5%	5.2%	25.1µM*
CN(CC(=O)Nc1ccc(N2CCOCC2)cc1)C(=O)CSc1ccc(Br)cc1	25.8%	-1.5%	-2.2%	.	89.1µM*	-6.6%
Cc1cccc(C(=O)Nc2ccc(N3CCN(c4ccc(F)cc4)CC3)c(C(=O)O)c2)c1	-14.2%	-3.7%	.	.	-14.2%	-0.4%
CC(=O)c1cccc(NC(=O)CCc2nnc3ccc(NCc4ccco4)nn23)c1	?	-10.1%	-32.9%	.	25.1µM*	?
SMILES	GLS inhibitor	PGK inhibitor	APE1 inh	RECQ1 inh	TDP1 inh	BLM helicase inh
Cc1nnc(NC(=O)CSc2nnc(-c3ccco3)n2C(C)C)s1	-4.9%	-3.7%	8.9%	.	1.3%	-1.2%
Cn1c(NCc2cccnc2)nc2c1c(=O)n(Cc1ccccc1F)c(=O)n2C	?	2.0%	-0.6%	-4.8%	4.6%	-1.6%
O=C(N/N=C/c1ccc(O)c(O)c1)c1cccc(S(=O)(=O)N2CCCC2)c1	11.2µM*	-9.0%	40.3%	.	6.6%	.
CCOC(=O)C1C(c2ccc(O)c(OC)c2)NC(=S)NC1(O)C(F)(F)F (configuration not stated)	50.2%	.	4.4%	-1.1%	0.6%	1.1%
CC(C)N1CCc2c(sc(N)c2C#N)C1	14.1µM*	-8.6%	9.8%	18.6%	7.0%	-5.3%
CCOC(=O)C1C(c2ccccc2)NC(=S)NC1(C)O (configuration not stated)	2.82µM*	-2.2%	17.3%	i	0.0%	-3.1%
COc1ccc(-c2ccc(/C=N/NC(=O)c3cccnc3)o2)c([N+](=O)[O-])c1	0.4%	-11.7%	?	3.98µM*	.	-14.2%
CC(=O)c1ccccc1NS(=O)(=O)c1cccc2nsnc12	-13.4%	-28.5%	5.32µM*	.	.	-14.2%
CCOC(=O)c1cc2c(=O)n3ccccc3nc2n(Cc2ccco2)c1=NC(=O)c1cccc(OC)c1	2.9%	i	-9.0%	-9.5%	-2.6%	?
O=C(COC(=O)Cc1cccc(C(F)(F)F)c1)NC(=O)NC1CCCC1	1.0%	0.9%	-9.6%	.	-4.9%	.
NCC(=O)N[C@@H](CCCN=C(N)N)C(=O)NCC(=O)N[C@@H](CC(=O)O)C(=O)N[C@@H](CO)C(=O)N1CCC[C@H]1C(=O)O	.	.	-0.8%	7.4%	10.2%	-0.4%
O=Cc1cccn1-c1cccc([N+](=O)[O-])c1	2.7%	2.6%	4.2%	-0.4%	9.0%	4.0%
O=C(/C=C/c1ccc(O)c(O)c1)OC(Cc1ccc(O)c(O)c1)C(=O)O (configuration not stated)	?	?	1.26µM*!	12.6µM*!	.	-1.6%
COc1cc(/C=C2/SC(=Nc3ccc(O)cc3)NC2=O)cc(OC)c1O	?	-4.8%	?	-28.7%	-1.2%	-9.4%
O=C(NN=C1CCCC1)c1ccccc1[N+](=O)[O-]	-1.0%	7.3%	3.9%	.	39.8µM*	-1.1%
CCOC(=O)C1=C(C)N(C)C(=S)N(C)C1c1ccc(OC)cc1 (configuration not stated)	26.6%	4.4%	-2.0%	-0.8%	2.3%	0.6%
Cc1cc(C)c2c(c1)NC(C(=O)O)C1CC=CC21 (configuration not stated)	10µM*	?	-16.7%	.	-9.5%	-6.8%
